Measured values: PubChem BioAssay (NCATS)
Inconclusive results are not listed. Activity calls are given as the source filed them. Unless noted, calls follow the shape of the full dose curve.

Key:
[1] = molecular target: Androgen receptor (Homo sapiens) (UniProt P10275); experiment: qHTS assay for small molecule antagonists of androgen receptor signaling (AID 588516; active = well fitted curve in the direction sought with a large enough effect in the signal ratio, with a control signal flat, not every such curve was filed as active; the % refers to the signal ratio; also: % is scaled to controls: 0 for no effect and ±100 for the full control effect)
Procedure, shortened: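 AR-UAS-bla GripTite HEK 293 cells (2000/well) treated with compound titrations plus 10 nM R1881 for 16 h at 37C. Beta-lactamase read by CCF4 FRET (460/530 nm); IC50 from Hill fits, normalized to R1881 and DMSO control wells.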

[2] = molecular target: Bile acid receptor (Homo sapiens) (UniProt Q96RI1); experiment: qHTS assay for small molecule antagonists of farnesoid X receptor signaling (AID 588526); also: % is scaled to controls: 0 for no effect and ±100 for the full control effect
Procedure, shortened: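 Beta-lactamase reporter antagonist mode: HEK293T FXR-UAS-bla cells, titrated compound, CDCA stimulation, 16 h 37 C, CCF4 dye 2 h RT. Data normalized to CDCA 50 uM and DMSO; Hill-fit IC50.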

[3] = molecular target: Glucocorticoid receptor (Homo sapiens) (UniProt P04150); experiment: qHTS assay for small molecule antagonists of glucocorticoid receptor signaling (AID 588533; active = well fitted inhibition curve with a large enough effect in the signal ratio, with a control signal flat, not every such curve was filed as active; the % refers to the signal ratio;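 also: cells stimulated with 2 nM dexamethasone as agonist; % is scaled to controls: 0 for no effect and ±100 for the full control effect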)
Procedure, shortened: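 Antagonist-mode qHTS: compound titrations added to GRE-bla HeLa cells, then dexamethasone 2 nM final; 18 h, 37 C. CCF4 FRET fluorescence normalized to dexamethasone and DMSO; IC50 from Hill fit.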

[4] = qHTS assay for small molecule agonists of retinoid X receptor alpha signaling (AID 588544); conditions: HEK293T RXRa-UAS-bla, beta-lactamase reporter, 18 h; 530 nm emission;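 as to activation: 0% = DMSO basal wells and 100% = reference agonist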
[5] = molecular target: Retinoic acid receptor RXR-alpha (Homo sapiens) (UniProt P19793); experiment: as above
[6] = molecular target: Thyroid hormone receptor beta (Homo sapiens) (UniProt P10828); experiment: qHTS assay for small molecule agonists of thyroid hormone receptor beta signaling (AID 588545);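 also: 0% = DMSO only and 100% = 10 nM T3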
Procedure, shortened: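 Compounds were tested as agonists in TR-UAS-bla-GripTite HEK 293 cells. After 18 hrs at 37 C, CCF4 substrate was added and fluorescence read after 2 hrs at room temperature.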

[7] = qHTS assay for small molecule antagonists of retinoid X receptor alpha signaling (AID 588546; active = well fitted inhibition curve with a large enough effect in the signal ratio, with a control signal flat, not every such curve was filed as active; the % refers to the signal ratio;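 also: cells stimulated with 9-cis-retinoic acid as agonist; % is scaled to controls: 0 for no effect and ±100 for the full control effect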); conditions: HEK293T RXRa-UAS-bla, beta-lactamase ratio, antagonist mode; measured here: W530 green channel, cytotoxicity proxy
Procedure, shortened: (§1)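 Beta-lactamase reporter inhibition, read as CCF4 fluorescence ratio (ex 405, em 460/530 nm) after 2 h at RT. HEK293T UAS-bla cells, 2500/well, were stimulated with 9-cis-RA at 500 or 100 nM final alongside test compound for 18 h at 37 C.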

[8] = molecular target: Retinoic acid receptor RXR-alpha (Homo sapiens) (UniProt P19793); experiment: as above; conditions: HEK293T RXRa-UAS-bla, beta-lactamase ratio, antagonist mode
Procedure, shortened: as §1

[9] = molecular target: Thyroid hormone receptor beta (Homo sapiens) (UniProt P10828); experiment: qHTS assay for small molecule antagonists of thyroid hormone receptor beta signaling (AID 588547; active = well fitted inhibition curve with a large enough effect in the signal ratio, with a control signal flat, not every such curve was filed as active; the % refers to the signal ratio); conditions: TR-UAS-bla HEK293, beta-lactamase ratio, antagonist mode, 18 h
Procedure, shortened: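 Inhibition of T3-driven (0.4nM final) beta-lactamase reporter activity was measured over 0.59 nM to 92 uM compound after 18 h at 37 C. The cells were GripTite HEK293 TR-UAS-bla in charcoal/dextran-stripped serum, with CCF4 ratio read-out and IC50 from Hill fits.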

[10] = molecular target: Voltage-gated inwardly rectifying potassium channel KCNH2 (Homo sapiens) (UniProt Q12809); experiment: qHTS Assay for Small Molecule Inhibitors of the Human hERG Channel Activity (AID 588834; active = well fitted inhibition curve with a large enough effect;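 also: top concentration of the series differs between compounds; % is scaled to controls: 0 for no effect and ±100 for the full control effect; lower thallium flux fluorescence means stronger hERG block; nearly all actives have a fitted effect of over 50% in size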)
Procedure, shortened: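 Thallium serves as surrogate for K+ influx through BacMam-delivered hERG in U2OS cells. Compounds are added for about 10 minutes after dye loading; stimulation buffer then starts flux, monitored kinetically on FDSS.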

[11] = qHTS assay for small molecule agonists of the antioxidant response element (ARE) signaling pathway (AID 651741; active = well fitted activation curve with a large enough effect in the signal ratio; the % refers to the signal ratio; also: % of control where 0% means no effect)
Procedure, shortened: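 Agonist activity is measured as ARE-driven beta-lactamase expression in a stable HepG2 reporter line, using 16 h compound treatment at 37 C and a FRET substrate fluorescence readout after 2 h.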

[12] = qHTS assay for small molecule activators of the p53 signaling pathway (AID 651743; active = well fitted activation curve with a large enough effect in the signal ratio, not every such curve was filed as active; the % refers to the signal ratio; also: series mostly up to about 92 µM; % of control where 0% means no effect); conditions: HCT-116 p53RE-bla, beta-lactamase FRET ratio, 16 h; stronger effect = higher value
Procedure, shortened: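 A beta-lactamase reporter under p53 response element control, stably carried by HCT-116 cells, reported pathway activation. Test compounds were applied for 16 hours at 37 C, and fluorescence was measured 2 hours after adding the B/G FRET substrate.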

[13] = molecular target: Glucocorticoid receptor (Homo sapiens) (UniProt P04150); experiment: qHTS assay for small molecule agonists of glucocorticoid receptor signaling (AID 588532; active = well fitted curve in the direction sought with a large enough effect in the signal ratio, with a control signal flat; the % refers to the signal ratio;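 also: 100% = dexamethasone at 0.1 µM and 0% = DMSO only wells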); conditions: HeLa MMTV-bla, beta-lactamase ratio, agonist, 18 h; stronger effect = higher value; percent of dexamethasone control, DMSO zero
Procedure, shortened: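 Using MMTV-bla HeLa cells in medium with 1% stripped FBS and 25 mM HEPES, compounds were titrated and incubated overnight-length (18 h). Beta-lactamase cleavage of CCF4 was quantified by dual-emission fluorescence.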

[14] = qHTS assay for small molecule antagonists of peroxisome proliferator-activated receptor delta signaling (AID 588535; active = well fitted inhibition curve with a large enough effect in the signal ratio, with a control signal flat, not every such curve was filed as active; the % refers to the signal ratio;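 as to max response: cells co-treated with a PPAR-delta agonist as stimulator during compound exposure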); conditions: HEK293T PPARd-UAS-bla, beta-lactamase FRET ratio, 18 h; 460 nm channel
Procedure, shortened: (§2)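 Antagonist-mode qHTS using GeneBLAzer PPAR-delta-UAS-bla HEK293T cells; compound exposure 18 hrs at 37 C over a titration. Ratiometric CCF4 fluorescence at 460/530 nm; concentration-response points fitted to the Hill equation.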

[15] = molecular target: Peroxisome proliferator-activated receptor gamma (Homo sapiens) (UniProt P37231); experiment: qHTS assay for small molecule agonists of peroxisome proliferator-activated receptor gamma signaling (AID 588536; active = well fitted curve in the direction sought with a large enough effect in the signal ratio, with a control signal flat, not every such curve was filed as active; the % refers to the signal ratio;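 also: 0% = DMSO basal wells and 100% = rosiglitazone at 2 µM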)
Procedure, shortened: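 Beta-lactamase reporter read-out: CCF4 fluorescence (ex 405, em 460/530 nm) after 2 h at RT. HEK293 GeneBLAzer cells were treated for 16 h at 37 C. Hill fits gave EC50 and efficacy versus 2 uM rosiglitazone (100%) and DMSO (0%).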

[16] = molecular target: Vitamin D3 receptor (Homo sapiens) (UniProt P11473); experiment: qHTS assay for small molecule antagonists of vitamin D receptor signaling (AID 588541)
Procedure, shortened: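 Antagonist-mode beta-lactamase reporter assay: HEK293T VDR-UAS-bla cells were exposed to titrated compound alongside 1-alpha,25-dihydroxyvitamin D3 at 3 nM final for 16 h. Values were normalized to the 50 nM agonist control and DMSO basal, with IC50 and efficacy from Hill equation fits.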

[17] = molecular target: Vitamin D3 receptor (Homo sapiens) (UniProt P11473); experiment: qHTS assay for small molecule agonists of vitamin D receptor signaling (AID 588543);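 also: 0% = DMSO basal and 100% = reference agonist control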
Procedure, shortened: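 VDR-UAS-bla HEK293T cells, 2000/well, 2% charcoal-stripped FBS; compound titration 16 h at 37 C; CCF4 beta-lactamase ratio read. Normalized to 50 nM 1-alpha,25-dihydroxyvitamin D3 (100%) and DMSO; Hill fit gives EC50, efficacy.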

[18] = qHTS assay for small molecule activators of the nuclear factor-kappa B (NF-kB) signaling pathway (AID 651749; active = well fitted activation curve with a large enough effect in the signal ratio; the % refers to the signal ratio; also: series mostly up to about 77 µM; % of control where 0% means no effect); conditions: NF-kB-bla ME-180 cells, beta-lactamase FRET ratio, 16 h; stronger effect = higher value
Procedure, shortened: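 FRET-based beta-lactamase detection in ME-180 cells reports NF-kB response-element-driven transcription following overnight (16 hr) compound treatment.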

[19] = molecular target: Peroxisome proliferator-activated receptor delta (Homo sapiens) (UniProt Q03181); experiment: qHTS assay for small molecule antagonists of peroxisome proliferator-activated receptor delta signaling (AID 588535);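 as to max response: cells co-treated with a PPAR-delta agonist as stimulator during compound exposure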
Procedure, shortened: as §2

[20] = molecular target: Peroxisome proliferator-activated receptor gamma (Homo sapiens) (UniProt P37231); experiment: qHTS assay for small molecule antagonists of peroxisome proliferator-activated receptor gamma signaling (AID 588537; active = well fitted inhibition curve with a large enough effect in the signal ratio, with a control signal flat, not every such curve was filed as active; the % refers to the signal ratio;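 also: reporter cells co-stimulated with 50 nM rosiglitazone agonist during compound treatment; % of control where 0% means no effect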)
Procedure, shortened: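 Cell-based beta-lactamase assay; GW9662 served as the antagonist control. Stimulation used rosiglitazone, final 50 nM, 16 h, 37 C.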

Peroxisome proliferator-activated receptor delta (Homo sapiens), sequence (Q03181 whole entry, looked up): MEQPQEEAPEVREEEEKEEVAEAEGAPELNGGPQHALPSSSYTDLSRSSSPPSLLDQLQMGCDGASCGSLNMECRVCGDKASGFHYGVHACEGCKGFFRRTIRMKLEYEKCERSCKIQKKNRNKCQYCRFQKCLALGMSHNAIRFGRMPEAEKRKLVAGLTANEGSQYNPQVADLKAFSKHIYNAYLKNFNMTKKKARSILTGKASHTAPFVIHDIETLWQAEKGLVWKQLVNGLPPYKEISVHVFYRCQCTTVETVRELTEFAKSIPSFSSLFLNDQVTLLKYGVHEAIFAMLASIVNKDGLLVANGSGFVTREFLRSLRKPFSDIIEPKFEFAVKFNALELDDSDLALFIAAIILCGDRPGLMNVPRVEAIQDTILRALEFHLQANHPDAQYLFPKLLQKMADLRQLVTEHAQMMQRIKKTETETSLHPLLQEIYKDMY
Vitamin D3 receptor (Homo sapiens), sequence (P11473 whole entry, looked up): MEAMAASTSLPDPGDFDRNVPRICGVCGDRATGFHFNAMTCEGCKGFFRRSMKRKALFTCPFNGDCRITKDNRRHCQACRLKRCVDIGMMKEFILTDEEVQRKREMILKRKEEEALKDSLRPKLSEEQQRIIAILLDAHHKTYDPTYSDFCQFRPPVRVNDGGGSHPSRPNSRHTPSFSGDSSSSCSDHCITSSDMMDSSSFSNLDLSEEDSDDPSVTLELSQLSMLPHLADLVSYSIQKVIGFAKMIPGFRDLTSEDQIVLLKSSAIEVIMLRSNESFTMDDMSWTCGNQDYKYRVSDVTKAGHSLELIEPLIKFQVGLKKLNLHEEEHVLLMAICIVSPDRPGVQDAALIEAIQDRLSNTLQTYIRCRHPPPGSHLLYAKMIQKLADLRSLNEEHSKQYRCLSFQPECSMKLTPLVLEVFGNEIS
Retinoic acid receptor RXR-alpha (Homo sapiens), sequence (P19793 whole entry, looked up): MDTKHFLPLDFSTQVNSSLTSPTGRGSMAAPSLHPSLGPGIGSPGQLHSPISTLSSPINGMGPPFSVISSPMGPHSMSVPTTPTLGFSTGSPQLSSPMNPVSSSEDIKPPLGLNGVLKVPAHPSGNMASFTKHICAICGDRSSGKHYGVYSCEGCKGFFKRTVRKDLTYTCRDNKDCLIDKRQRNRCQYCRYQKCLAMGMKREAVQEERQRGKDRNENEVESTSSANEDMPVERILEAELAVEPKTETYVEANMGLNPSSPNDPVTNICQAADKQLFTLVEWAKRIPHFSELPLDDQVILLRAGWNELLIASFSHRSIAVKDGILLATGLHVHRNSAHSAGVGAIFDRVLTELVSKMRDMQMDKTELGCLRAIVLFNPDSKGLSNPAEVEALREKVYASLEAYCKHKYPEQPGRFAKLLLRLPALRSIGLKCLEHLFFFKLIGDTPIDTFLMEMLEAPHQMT
Bile acid receptor (Homo sapiens), sequence (Q96RI1 whole entry, looked up): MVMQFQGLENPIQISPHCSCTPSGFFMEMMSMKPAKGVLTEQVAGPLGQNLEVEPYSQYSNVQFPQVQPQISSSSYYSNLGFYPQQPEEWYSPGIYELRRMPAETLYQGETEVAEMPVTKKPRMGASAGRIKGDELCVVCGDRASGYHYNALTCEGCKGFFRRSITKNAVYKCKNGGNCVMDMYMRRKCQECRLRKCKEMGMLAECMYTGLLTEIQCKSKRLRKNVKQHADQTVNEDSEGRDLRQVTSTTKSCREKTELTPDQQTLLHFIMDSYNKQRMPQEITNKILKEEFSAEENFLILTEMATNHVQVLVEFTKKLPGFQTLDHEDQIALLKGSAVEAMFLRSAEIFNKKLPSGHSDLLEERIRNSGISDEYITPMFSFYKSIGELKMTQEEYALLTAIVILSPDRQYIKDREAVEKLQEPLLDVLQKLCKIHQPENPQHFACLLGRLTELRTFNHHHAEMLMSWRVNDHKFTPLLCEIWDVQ
Peroxisome proliferator-activated receptor gamma (Homo sapiens), sequence (P37231 whole entry, looked up): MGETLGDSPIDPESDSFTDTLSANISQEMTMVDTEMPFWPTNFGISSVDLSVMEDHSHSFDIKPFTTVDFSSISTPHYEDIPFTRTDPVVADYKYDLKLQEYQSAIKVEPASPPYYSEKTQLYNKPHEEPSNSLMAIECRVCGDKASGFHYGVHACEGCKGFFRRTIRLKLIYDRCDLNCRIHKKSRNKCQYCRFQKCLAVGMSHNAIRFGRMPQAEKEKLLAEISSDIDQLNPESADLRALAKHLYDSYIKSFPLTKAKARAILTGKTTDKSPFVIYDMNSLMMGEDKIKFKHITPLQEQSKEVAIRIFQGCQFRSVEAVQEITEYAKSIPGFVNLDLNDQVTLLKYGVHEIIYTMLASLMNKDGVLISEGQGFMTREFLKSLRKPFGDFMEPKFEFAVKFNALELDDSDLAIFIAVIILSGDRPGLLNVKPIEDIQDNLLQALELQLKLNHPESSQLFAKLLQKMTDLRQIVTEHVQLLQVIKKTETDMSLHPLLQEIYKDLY
Thyroid hormone receptor beta (Homo sapiens), sequence (P10828 whole entry, looked up): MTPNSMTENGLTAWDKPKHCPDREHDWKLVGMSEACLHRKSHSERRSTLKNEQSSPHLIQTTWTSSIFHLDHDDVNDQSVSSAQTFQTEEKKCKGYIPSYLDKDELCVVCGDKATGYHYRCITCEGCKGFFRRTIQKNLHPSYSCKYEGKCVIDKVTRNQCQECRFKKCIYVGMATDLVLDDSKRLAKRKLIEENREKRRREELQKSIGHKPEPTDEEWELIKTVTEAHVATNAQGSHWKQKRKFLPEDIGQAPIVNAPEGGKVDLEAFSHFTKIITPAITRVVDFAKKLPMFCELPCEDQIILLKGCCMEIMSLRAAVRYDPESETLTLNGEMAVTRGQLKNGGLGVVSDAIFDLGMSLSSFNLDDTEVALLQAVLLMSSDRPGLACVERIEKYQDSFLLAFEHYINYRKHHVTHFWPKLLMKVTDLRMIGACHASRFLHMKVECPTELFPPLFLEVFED
Voltage-gated inwardly rectifying potassium channel KCNH2 (Homo sapiens), sequence (Q12809 whole entry, looked up): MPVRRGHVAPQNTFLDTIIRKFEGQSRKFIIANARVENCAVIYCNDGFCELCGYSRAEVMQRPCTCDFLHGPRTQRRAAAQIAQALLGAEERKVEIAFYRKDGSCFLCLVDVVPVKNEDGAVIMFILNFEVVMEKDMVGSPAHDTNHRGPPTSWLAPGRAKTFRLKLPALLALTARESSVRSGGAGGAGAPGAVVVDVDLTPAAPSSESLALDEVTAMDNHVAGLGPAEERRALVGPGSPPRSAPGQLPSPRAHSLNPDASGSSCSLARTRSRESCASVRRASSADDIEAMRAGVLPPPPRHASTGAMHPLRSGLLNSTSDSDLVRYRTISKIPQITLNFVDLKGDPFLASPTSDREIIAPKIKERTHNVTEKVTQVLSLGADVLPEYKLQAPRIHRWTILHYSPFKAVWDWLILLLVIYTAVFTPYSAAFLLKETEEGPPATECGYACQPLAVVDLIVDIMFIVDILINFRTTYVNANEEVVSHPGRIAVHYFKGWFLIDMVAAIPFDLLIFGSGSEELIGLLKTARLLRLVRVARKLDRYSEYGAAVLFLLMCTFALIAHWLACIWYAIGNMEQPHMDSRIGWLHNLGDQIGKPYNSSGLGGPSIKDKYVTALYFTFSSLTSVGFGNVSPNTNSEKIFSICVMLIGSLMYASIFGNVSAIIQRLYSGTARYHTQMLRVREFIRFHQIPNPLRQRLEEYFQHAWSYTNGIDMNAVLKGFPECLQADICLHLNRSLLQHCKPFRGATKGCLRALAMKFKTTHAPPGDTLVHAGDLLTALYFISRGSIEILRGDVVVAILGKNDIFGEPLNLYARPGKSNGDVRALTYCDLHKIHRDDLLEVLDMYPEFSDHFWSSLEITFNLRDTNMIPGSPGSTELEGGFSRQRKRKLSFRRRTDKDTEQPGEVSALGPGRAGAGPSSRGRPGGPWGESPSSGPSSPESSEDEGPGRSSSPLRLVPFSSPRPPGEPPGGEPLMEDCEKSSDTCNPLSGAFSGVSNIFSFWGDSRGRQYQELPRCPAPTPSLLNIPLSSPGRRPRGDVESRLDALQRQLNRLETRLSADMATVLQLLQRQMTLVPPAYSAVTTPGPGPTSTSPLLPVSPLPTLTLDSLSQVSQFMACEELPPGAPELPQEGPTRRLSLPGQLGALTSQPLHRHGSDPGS
Androgen receptor (Homo sapiens), sequence (P10275 whole entry, looked up): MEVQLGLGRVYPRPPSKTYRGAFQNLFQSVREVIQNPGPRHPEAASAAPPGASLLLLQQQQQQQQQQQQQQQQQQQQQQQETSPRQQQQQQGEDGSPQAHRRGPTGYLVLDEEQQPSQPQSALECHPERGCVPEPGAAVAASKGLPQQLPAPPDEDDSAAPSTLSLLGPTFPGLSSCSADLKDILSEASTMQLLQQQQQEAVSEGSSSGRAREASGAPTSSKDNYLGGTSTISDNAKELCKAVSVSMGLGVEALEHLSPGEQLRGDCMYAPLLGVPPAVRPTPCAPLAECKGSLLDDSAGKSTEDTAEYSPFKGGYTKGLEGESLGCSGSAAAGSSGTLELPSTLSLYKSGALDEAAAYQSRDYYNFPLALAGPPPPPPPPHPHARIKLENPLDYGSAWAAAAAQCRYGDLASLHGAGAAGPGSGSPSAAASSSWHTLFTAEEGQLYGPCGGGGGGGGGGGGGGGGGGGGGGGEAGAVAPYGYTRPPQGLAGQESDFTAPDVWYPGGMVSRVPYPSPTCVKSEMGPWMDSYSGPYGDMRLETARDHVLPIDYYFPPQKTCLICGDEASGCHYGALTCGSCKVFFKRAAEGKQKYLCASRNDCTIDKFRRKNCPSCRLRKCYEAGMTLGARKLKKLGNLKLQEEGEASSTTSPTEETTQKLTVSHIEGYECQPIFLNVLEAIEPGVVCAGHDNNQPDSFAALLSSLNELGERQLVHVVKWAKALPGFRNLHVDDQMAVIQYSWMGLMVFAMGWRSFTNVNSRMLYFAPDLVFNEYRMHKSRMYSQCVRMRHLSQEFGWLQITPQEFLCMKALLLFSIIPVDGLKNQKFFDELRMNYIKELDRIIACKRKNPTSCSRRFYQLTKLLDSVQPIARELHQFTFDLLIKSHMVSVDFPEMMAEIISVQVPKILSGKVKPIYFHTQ

FC(F)(F)c1cccc(Cl)c1
inactive: outcome [1] | outcome [2] | outcome [3] | outcome [5] | outcome [6] | max response [8] 6.29% | activity change % (negative = inhibition) [9] -4.74% | Potency [10] | Potency [11] | activation [12] -1.63%
-1.24%: max response [4]
3.78%: max response [7]

O=C1CCCCC1
inactive: outcome [1] | activation [13] -2.34% | outcome [15] | outcome [16] | outcome [17] | outcome [5] | outcome [6] | max response [8] -0.633% | activity change % (negative = inhibition) [9] -11.2% | Potency [10] | Potency [11] | activation [18] -1.28%
1.87%: max response [14]
-8.36%: max response [7]
-9.55%: max response [4]

C1COC1
inactive: outcome [2] | activation [13] 0.529% | outcome [3] | Potency [19] | outcome [15] | outcome [20] | outcome [16] | outcome [17] | outcome [5] | outcome [6] | max response [8] 0.231% | activity change % (negative = inhibition) [9] 14.8% | Potency [10] | Potency [11] | activation [12] 0.23% | activation [18] -0.645%
-21%: max response [14]
-1.49%: max response [4]
-8.83%: max response [7]

CCOc1ccc(NC(C)=O)cc1N
-0.981%: max response [14]
inactive: outcome [1] | Potency [19] | outcome [15] | outcome [16] | outcome [17] | outcome [5] | outcome [6] | activity change % (negative = inhibition) [9] 2.46% | Potency [10] | Potency [11] | activation [12] -6.53% | activation [18] -1.6%
3.78%: max response [4]

Cc1cccc(C(=O)O)c1
-5.23%: max response [14]
-2.27%: max response [7]
-7.73%: max response [4]
inactive: outcome [1] | Potency [19] | outcome [15] | outcome [20] | outcome [16] | outcome [17] | outcome [5] | outcome [6] | max response [8] 12.5% | activity change % (negative = inhibition) [9] 2.36% | Potency [10] | Potency [11] | activation [12] -0.475% | activation [18] 0.0626%

O=C(Cl)c1ccccc1[N+](=O)[O-]
inactive: outcome [1] | activation [13] -0.396% | outcome [3] | outcome [15] | outcome [5] | activity change % (negative = inhibition) [9] -10.2% | activation [12] 0.51% | activation [18] -0.445%
-17.2%: max response [4]

CC(=O)CC(C)C
19.2%: max response [14]
-1.65%: max response [7]
-6.71%: max response [4]
inactive: outcome [1] | outcome [2] | activation [13] 21.2% | outcome [3] | Potency [19] | outcome [15] | outcome [16] | outcome [17] | outcome [5] | outcome [6] | max response [8] 12.3% | activity change % (negative = inhibition) [9] -3.32% | Potency [11] | activation [12] -2.45% | activation [18] 0.24%

O=Cc1ccc(Cl)cc1
inactive: outcome [1] | outcome [15] | outcome [20] | outcome [16] | outcome [17] | outcome [5] | outcome [6] | max response [8] -5.61% | Potency [10] | activation [12] -0.245%
-0.849%: max response [7]
-8%: max response [4]
7.54%: max response [14]
